Test results from the supplement of paper PMC13380429.
A number with no mark means an inactive call.

Test system: Vero E6 infected with SARS-CoV-2
Assay: inhibition of SARS-CoV-2 cytopathic effect; higher = more antiviral protection, active = above 15
Conditions: 8.33 nM; 48 h

Structure (SMILES)	inhibition of SARS-CoV-2 cytopathic effect [%]
COc1cc(C(=S)N2CCOCC2)ccc1O [vanitiolide]	-1.31
Cc1cc(-c2nc(-c3ccc(OC(F)(F)F)cc3)no2)nn1Cc1ccnc(N2CCN(C3CC3)CC2)c1	-2.02
FC(F)(F)C(F)(F)C(F)(F)C(F)(F)C(F)(F)C(F)(F)C(F)(F)C(F)(F)Br [perflubron]	1.61
C1CCC(C(CC2CCCCN2)C2CCCCC2)CC1 (stereo not given) [perhexiline]	4.47
COc1ccc(-c2cc(C(F)F)nn2-c2ccc(S(N)(=O)=O)cc2)cc1F [deracoxib]	-0.35
CN(C)CC[C@@]1(c2ccc(Cl)cc2)Cc2ccccc2C(=O)O1 (racemic)	-2.36
O=C1NC(O)CCN1[C@@H]1O[C@H](CO)[C@@H](O)[C@H]1O (stereo not given in full) [tetrahydrouridine]	1.19
O=C1C[C@@H]2OCC=C3CN4CC[C@]56c7ccccc7N1[C@H]5[C@H]2[C@H]3C[C@H]46 [strychnine]	0.64
CCCCCS(=O)(=O)CCCCCCCCCCn1c(-c2ccc(O)cc2)c(C)c2cc(O)ccc21	-2.92
CCCCCCCCCCCC(=O)O [lauric-acid]	2.75
C[C@H]1O[C@@H](Oc2c(-c3cc(O)c(O)c(O)c3)oc3cc(O)cc(O)c3c2=O)[C@@H](O)[C@@H](O)[C@@H]1O [myricitrin]	-0.53
CC1=CC(=C(c2ccc(N)cc2)c2ccc(N)cc2)C=CC1=N [basic-fuchsin]	0.35
C[C@@H](N)[C@H]1CC[C@H](C(=O)Nc2ccncc2)CC1	-4.44
CC(CCc1ccc(O)cc1)NCC(O)c1ccc(O)cc1 (stereo not given) [ractopamine]	-0.49
Cc1ccc(C)c([C@H](O)CNC(C)C)c1 [benzenemethanol,-2,5-dimethyl-[[(1-methylethyl)amino]methyl]]	2.02
CC(C)c1cc(-c2ccc(F)c3ccccc23)nc(N)n1	1.62
Clc1cccc(-n2nnnc2NCc2ccccc2Oc2ccccn2)c1Cl	-1.76
CC(=O)Oc1ccc(C(c2ccc(OC(C)=O)cc2)c2ccccn2)cc1 [bisacodyl]	-1.99
Clc1ccc(CO/N=C(\Cn2ccnc2)c2ccc(Cl)cc2Cl)c(Cl)c1 [oxiconazole]	0.43
O=C1C=C2C=C[C@@H]3C[C@@]2(O1)[C@H]1CCCCN31 [securinine]	3.64

Structure (SMILES)	inhibition of SARS-CoV-2 cytopathic effect [%]
CC[C@H](C)n1cc(C)c2c(C(=O)NCc3c(C)cc(C)[nH]c3=O)cc(-c3ccc(N4CCNCC4)nc3)cc21	2.76
c1ccc2c(c1)CCCc1cc(NCCN3CCOCC3)nnc1-2	1.77
CNC1CC(N)C(O)C(OC2OC(CO)C(O)C3OC4(OC(C(N)CO)C(O)C(O)C4O)OC23)C1O (stereo not given) [Hygromycin B]	-1.63
Oc1cc(O)cc(/C=C/c2ccc(O)c(O)c2)c1 [piceatannol]	-0.84
CC(C)(O)c1ccn2c(-c3ccc(F)c(-c4ccc(F)cc4C#N)c3)cnc2c1F	0.82
CCN(CC)CCOC(=O)C(c1ccccc1)C1CCCCC1 (stereo not given) [drofenine]	1.9
C[C@](O)(COc1ccc(C#N)cc1)C(=O)Nc1ccc(C#N)c(C(F)(F)F)c1 [ostarine]	-1.03
CCCN1C[C@H](CSC)C[C@@H]2c3cccc4[nH]cc(c34)C[C@H]21 [pergolide]	-0.75
Nc1ccc2ncnc(NCCc3ccc(Oc4ccccc4)cc3)c2c1	1.54
CC(C)Oc1ccc(Cc2ccc(NC3=NCCN3)cc2)cc1	0.26
CC[C@@H](C(N)=O)N1CCCC1=O [levetiracetam]	0.42
CCCCn1c(-c2ccccc2)nc(-c2ccccc2)c1CN(Cc1ccc2c(c1)OCO2)Cc1ccc2c(c1)OCO2	1.63
CN1C(=O)/C(=C2/C(=O)Nc3ccccc32)c2ccccc21 [meisoindigo]	-3.61
CC(C)Nc1cc(-c2c[nH]c(C(=O)N[C@H](CO)c3cccc(Cl)c3)c2)c(Cl)cn1	0.33
O=C1NC(c2ccccc2)(c2ccccc2)C(=O)N1COP(=O)(O)O [fosphenytoin]	4.09
CCCS(=O)(=O)Nc1ccc(F)c(C(=O)c2c[nH]c3ncc(Cl)cc23)c1F	0.41
CC(C)C[C@@H](NC(=O)[C@H](Cc1ccccc1)NC(=O)CNC(=O)[C@@H](C)NC(=O)[C@@H](N)Cc1ccc(O)cc1)C(=O)O	3.3
[I-].[K+] [potassium-iodide]	-3.7
CC(C)Cc1ccc([C@@H](C)C(=O)NS(C)(=O)=O)cc1 [reparixin]	3.05
O=[N+]([O-])O[C@@H]1CO[C@H]2[C@@H]1OC[C@@H]2O [isosorbide-mononitrate]	-1.06
